In PubChem BioAssay (Tox21):
Several values for one entry are separate records, joined by “and”; a condition that tells them apart may be missing. Equal entries are not always repeated. Results filed as inconclusive are left out. Entries that show only a call come without a potency. Some compounds were tested as several samples or in several runs, with calls that do not always agree. Activity calls are given as the source filed them. Unless noted, the call rests on the fitted dose curve; in most records, active means well fitted curve in the direction sought with a large enough effect in the repeat runs; inconclusive means weak or mixed curves; inactive means no such curve, though single readings can be large; an effect the other way counts as inactive or inconclusive.

Legend:
[1] = qHTS assay to identify small molecule agonists of the estrogen receptor alpha (ER-alpha) signaling pathway in the presence of an antagonist - cell viability counter screen (AID 1259386);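 further: cells exposed to compounds for 22 h at 37 °C before the viability read; nearly all actives have a fitted effect of over 30% in size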; further: potency means the concentration at half of the fitted maximal effect
Outline: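 VM7Luc4E2, stripped-serum pre-culture 5 d; 24hr plating; +ICI-182,780 10.0nM final; cpds 15 conc, 22hr, 37C/5% CO2; CellTiter-Fluor added at 21hr, fluorescence 1hr later.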

[2] = biological target: Progesterone receptor (Homo sapiens) (UniProt P06401); test: qHTS assay to identify small molecule agonists of the progesterone receptor (PR) signaling pathway (AID 1346784; calls by dose curve; further: nearly all actives have a fitted effect of over 30% in size)
Chain of Progesterone receptor (Homo sapiens) (P06401 whole entry, looked up): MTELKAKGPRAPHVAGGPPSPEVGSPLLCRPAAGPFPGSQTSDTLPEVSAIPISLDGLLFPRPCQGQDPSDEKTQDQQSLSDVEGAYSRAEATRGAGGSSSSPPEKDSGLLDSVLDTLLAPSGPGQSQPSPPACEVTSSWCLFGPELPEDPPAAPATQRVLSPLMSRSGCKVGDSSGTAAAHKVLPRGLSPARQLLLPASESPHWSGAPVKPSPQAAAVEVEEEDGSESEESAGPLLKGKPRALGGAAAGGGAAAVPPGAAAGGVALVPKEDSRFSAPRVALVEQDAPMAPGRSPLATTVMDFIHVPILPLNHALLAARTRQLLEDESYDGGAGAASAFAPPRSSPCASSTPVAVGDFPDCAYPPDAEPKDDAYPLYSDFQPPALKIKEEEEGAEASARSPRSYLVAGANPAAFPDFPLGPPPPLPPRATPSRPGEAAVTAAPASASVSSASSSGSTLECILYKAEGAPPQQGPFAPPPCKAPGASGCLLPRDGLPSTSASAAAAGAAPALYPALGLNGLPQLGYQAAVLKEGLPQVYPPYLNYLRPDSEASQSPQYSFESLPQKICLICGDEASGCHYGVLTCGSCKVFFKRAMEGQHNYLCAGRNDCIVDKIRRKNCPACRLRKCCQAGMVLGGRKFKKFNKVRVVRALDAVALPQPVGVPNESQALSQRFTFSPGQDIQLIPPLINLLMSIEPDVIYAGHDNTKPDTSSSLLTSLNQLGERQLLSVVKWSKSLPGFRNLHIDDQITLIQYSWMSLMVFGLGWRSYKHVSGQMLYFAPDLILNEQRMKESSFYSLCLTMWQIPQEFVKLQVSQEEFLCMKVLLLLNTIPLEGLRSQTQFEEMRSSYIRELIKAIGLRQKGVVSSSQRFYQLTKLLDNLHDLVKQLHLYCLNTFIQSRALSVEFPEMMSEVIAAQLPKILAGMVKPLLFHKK
Outline: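 Beta-lactamase reporter read-out: after 16 hr compound treatment at 37C and a further 2 hr at room temperature with LiveBLAzer B/G FRET substrate, fluorescence was measured in PR-UAS-bla HEK 293T cells grown in 2% charcoal-stripped serum.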

[3] = biological target: Progesterone receptor (Homo sapiens) (UniProt P06401); test: qHTS assay to identify small molecule antagonists of the progesterone receptor (PR) signaling pathway (AID 1346795; active means well fitted inhibition curve with a large enough effect in the signal ratio in the repeat runs, not every such curve was filed as active; the % refers to the signal ratio)
Outline: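 Read-out is fluorescence from the LiveBLAzer B/G FRET substrate, cleaved by a UAS-controlled beta-lactamase in PR-UAS-bla HEK293T cells after 16 hr exposure to compound plus 1 nM promegestone (final), followed by 2 hr at room temperature.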

[4] = qHTS assay to identify small molecule antagonists of the progesterone receptor (PR) signaling pathway - cell viability counter screen (AID 1346798);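 further: HEK293T PR-UAS-bla cells stimulated with the agonist R5020; series mostly up to about 92 µM; nearly all actives have a fitted effect of over 50% in size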
Outline: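 HEK293T PR-UAS-bla, 2% charcoal-stripped FBS; 4 hr pre-plate; cpd + R5020, 16 h 37C; LiveBLAzer read first; then CellTiter-Glo 30 min RT, luminescence.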

[5] = qHTS assay to identify small molecule agonists of the progesterone receptor (PR) signaling pathway - cell viability counter screen (AID 1346799; calls by dose curve; further: nearly all actives have a fitted effect of over 45% in size; further: potency means the concentration at half of the fitted maximal effect)
Outline: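 Luminescence from CellTiter-Glo, added after the beta-lactamase FRET read in the same wells, gave cytotoxicity in PR-UAS-bla HEK293T cells treated with compounds for 16 hr at 37C.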

[6] = qHTS assay to identify small molecule agonists of the TGF-beta/Smad signaling pathway - cell viability counter screen (AID 1346829); further: top concentration of the series differs between compounds; nearly all actives have a fitted effect of over 45% in size
Outline: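 HEK 293T SBE-bla line, 5 hr compound exposure at 37 C, multiplexed CellTiter-Glo viability read by luminescence.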

[7] = qHTS assay to identify small molecule agonists of the TGF-beta/Smad signaling pathway (AID 1346859; active means well fitted activation curve with a large enough effect in the signal ratio in the repeat runs, not every such curve was filed as active; the % refers to the signal ratio; further: series mostly up to about 77 µM)
Outline: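 SBE-bla HEK 293T, 4,000 cells/well, plated o/n; cpd in DMSO, 5 hr, 37 C/5% CO2; B/G FRET substrate 2 hr RT; ex 405, em 460/530 nm.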

[8] = biological target: Thyrotropin-releasing hormone receptor (Homo sapiens) (UniProt P34981); test: qHTS assay to identify small molecule antagonists of the thyrotropin-releasing hormone receptor (TRHR) signaling pathway (AID 1346877; active means well fitted inhibition curve with a large enough effect in the repeat runs, not every such curve was filed as active; further: series mostly up to about 51 µM)
Chain of Thyrotropin-releasing hormone receptor (Homo sapiens) (P34981 whole entry, looked up): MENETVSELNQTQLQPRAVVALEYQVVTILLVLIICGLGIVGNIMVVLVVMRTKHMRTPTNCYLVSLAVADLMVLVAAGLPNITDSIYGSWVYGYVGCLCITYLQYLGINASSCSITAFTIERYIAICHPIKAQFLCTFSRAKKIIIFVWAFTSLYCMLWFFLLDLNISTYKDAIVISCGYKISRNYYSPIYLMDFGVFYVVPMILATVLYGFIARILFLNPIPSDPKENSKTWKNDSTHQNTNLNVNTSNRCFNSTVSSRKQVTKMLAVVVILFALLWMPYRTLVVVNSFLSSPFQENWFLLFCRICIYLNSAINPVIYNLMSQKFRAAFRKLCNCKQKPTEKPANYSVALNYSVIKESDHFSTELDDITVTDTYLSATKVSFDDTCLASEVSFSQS
Outline: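 Intracellular calcium fluorescence, read kinetically every second over 3 min, reports TRH-evoked signalling in HEK293 cells carrying TRHR. Test compounds were added 5 min ahead of a 1 nM TRH challenge.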

[9] = biological target: Thyrotropin-releasing hormone receptor (Homo sapiens) (UniProt P34981); test: qHTS assay to identify small molecule agonists of the thyrotropin-releasing hormone receptor (TRHR) signaling pathway (AID 1346891; calls by dose curve; further: series mostly up to about 58 µM)
Outline: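 Intracellular calcium rise, read as fluorescence every second for 3 min, served as the agonist signal in dye-loaded HEK293 cells expressing TRHR; each compound ran at 15 concentrations in triplicate.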

[10] = Human pregnane X receptor (PXR) small molecule agonists, qHTS cell viability counter screen (AID 1346977); further: nearly all actives have a fitted effect of over 50% in size; further: potency means the concentration at half of the fitted maximal effect
Outline: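 PXR-Luc HepG2, 2,000 cells/well, 5% charcoal-stripped FBS; 5hr settle; cpd 24hr, 37C/5% CO2; CellTiter-Fluor at 23hr, read 1hr later (fluorescence).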

[11] = Caspase-3/7 induction in HepG2 cells by small molecules, qHTS assay (AID 1346978); further: nearly all actives have a fitted effect of over 15% in size
Outline: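 Caspase-3/7 induction was measured by Caspase-Glo 3/7 luminescence (30 min, room temperature) after a 17 hr compound exposure of wild-type HepG2 cells seeded at 2,000 per well and pre-incubated 5 hr.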

[12] = Caspase-3/7 induction in CHO-K1 cells by small molecules, qHTS cell viability counter screen (AID 1346979); further: nearly all actives have a fitted effect of over 35% in size; further: potency means the concentration at half of the fitted maximal effect
Outline: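 Cells (CHO-K1, wild type) are plated at 1,500 per well and incubated 5hr. Test compounds in DMSO are then pinned in, followed by 16hr at 37C and 5% CO2. Viability is read by CellTiter-Fluor fluorescence after 1hr.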

[13] = Caspase-3/7 induction in CHO-K1 cells by small molecules, qHTS assay (AID 1346980); further: nearly all actives have a fitted effect of over 15% in size
Outline: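 Luminescent Caspase-Glo 3/7 read (30min, room temperature) quantified apoptosis induction. Cells were wild-type CHO-K1, treated with compound for 17hr at 37 C and 5% CO2.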

[14] = Caspase-3/7 induction in HepG2 cells by small molecules, qHTS cell viability counter screen (AID 1346981); further: nearly all actives have a fitted effect of over 30% in size; further: potency means the concentration at half of the fitted maximal effect
Outline: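 HepG2, WT, 2,000 cells/well; 5 hr pre-incubation 37 C/5% CO2; compound pin-transferred from DMSO; 16 hr exposure; CellTiter-Fluor, 1 hr; fluorescence read.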

[15] = biological target: Nuclear receptor subfamily 1 group I member 2 (Homo sapiens) (UniProt O75469); test: Human pregnane X receptor (PXR) small molecule agonists, qHTS assay (AID 1346982); further: nearly all actives have a fitted effect of over 35% in size; further: potency means the concentration at half of the fitted maximal effect
Chain of Nuclear receptor subfamily 1 group I member 2 (Homo sapiens) (O75469 whole entry, looked up): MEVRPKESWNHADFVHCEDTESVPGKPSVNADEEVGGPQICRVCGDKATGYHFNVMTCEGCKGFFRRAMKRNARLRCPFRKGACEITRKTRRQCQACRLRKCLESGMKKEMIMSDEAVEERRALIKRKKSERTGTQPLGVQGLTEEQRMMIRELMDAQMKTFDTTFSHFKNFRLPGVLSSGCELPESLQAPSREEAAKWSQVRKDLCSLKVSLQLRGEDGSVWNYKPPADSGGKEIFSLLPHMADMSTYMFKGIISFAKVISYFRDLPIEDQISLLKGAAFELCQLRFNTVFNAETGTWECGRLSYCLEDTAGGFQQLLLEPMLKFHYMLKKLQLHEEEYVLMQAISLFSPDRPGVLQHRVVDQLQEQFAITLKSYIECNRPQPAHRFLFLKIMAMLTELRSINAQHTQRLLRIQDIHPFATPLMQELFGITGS
Outline: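 Luciferase signal from ONE-Glo (30 min, room temperature) measured activation of hPXR-driven CYP3A4 reporter expression in PXR-Luc HepG2 cells treated with compounds for 24 hr at 37 C.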

[16] = biological target: Nuclear receptor subfamily 1 group I member 2 (Homo sapiens) (UniProt O75469); test: Human pregnane X receptor (PXR) activation by small molecules, qHTS assay (AID 1346985); further: nearly all actives have a fitted effect of over 40% in size
Outline: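 DPX-2 cells (HepG2 co-transfected with a PXR response element and a CYP3A4-promoter luciferase construct) were seeded at 2,000 per well, rested 5 hr at 37C, then exposed to DMSO-dissolved compounds for 24 hr. Activation was read as luciferase luminescence.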

[17] = biological target: Cytochrome P450 2D6 (Homo sapiens) (UniProt P10635); test: Cytochrome P450 Family 2 Subfamily D Member 6 (CYP2D6) small molecule antagonists: luciferase reporter qHTS assay (AID 1671196); further: nearly all actives have a fitted effect of over 50% in size; further: potency means the concentration at half of the fitted maximal effect
Chain of Cytochrome P450 2D6 (Homo sapiens) (P10635 whole entry, looked up): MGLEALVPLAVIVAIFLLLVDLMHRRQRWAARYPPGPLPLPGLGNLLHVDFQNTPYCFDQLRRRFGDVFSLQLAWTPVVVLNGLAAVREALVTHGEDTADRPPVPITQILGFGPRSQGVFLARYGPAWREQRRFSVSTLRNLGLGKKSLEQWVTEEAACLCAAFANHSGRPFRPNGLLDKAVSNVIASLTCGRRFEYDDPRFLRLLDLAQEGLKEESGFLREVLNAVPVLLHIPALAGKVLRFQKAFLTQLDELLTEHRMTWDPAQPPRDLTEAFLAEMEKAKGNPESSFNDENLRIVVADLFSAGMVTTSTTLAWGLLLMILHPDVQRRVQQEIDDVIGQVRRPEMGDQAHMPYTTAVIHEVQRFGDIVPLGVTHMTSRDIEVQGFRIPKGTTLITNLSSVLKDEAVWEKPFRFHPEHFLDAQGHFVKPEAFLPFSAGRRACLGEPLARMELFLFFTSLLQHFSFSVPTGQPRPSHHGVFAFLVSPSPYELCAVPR
Outline: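 Read-out is luminescence from luciferin formed by CYP2D6 turnover of a proluciferin substrate, recorded as relative luminescence units. Reactions ran 1 h at room temperature after NADPH regeneration solution was added.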

[18] = biological target: Cytochrome P450 2C19 (Homo sapiens) (UniProt P33261); test: Cytochrome P450 Family 2 Subfamily C Member 19 (CYP2C19) small molecule antagonists: luciferase reporter qHTS assay (AID 1671197); further: nearly all actives have a fitted effect of over 65% in size; further: potency means the concentration at half of the fitted maximal effect
Chain of Cytochrome P450 2C19 (Homo sapiens) (P33261 whole entry, looked up): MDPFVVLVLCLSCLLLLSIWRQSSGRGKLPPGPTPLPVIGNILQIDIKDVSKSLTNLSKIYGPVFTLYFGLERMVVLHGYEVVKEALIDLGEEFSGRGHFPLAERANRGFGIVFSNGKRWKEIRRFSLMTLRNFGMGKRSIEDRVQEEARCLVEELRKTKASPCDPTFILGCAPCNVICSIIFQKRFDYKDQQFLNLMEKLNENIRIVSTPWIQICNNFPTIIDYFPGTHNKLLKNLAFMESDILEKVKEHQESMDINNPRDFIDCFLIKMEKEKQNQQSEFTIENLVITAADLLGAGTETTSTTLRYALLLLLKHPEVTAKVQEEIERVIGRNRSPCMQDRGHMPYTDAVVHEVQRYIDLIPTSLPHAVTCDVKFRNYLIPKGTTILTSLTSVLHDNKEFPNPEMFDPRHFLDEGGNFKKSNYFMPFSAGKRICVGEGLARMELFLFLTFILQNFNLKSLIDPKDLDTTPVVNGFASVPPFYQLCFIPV
Outline: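 First, compounds are pinned into enzyme-substrate mix and held 10 min at room temperature. Second, NADPH regeneration solution is added and plates incubate 1 h at 37C. Third, detection reagent is added and luminescence read after 20 min.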

[19] = biological target: Cytochrome P450 2C9 (Homo sapiens) (UniProt P11712); test: Cytochrome P450 Family 2 Subfamily C Member 9 (CYP2C9) small molecule antagonists: luciferase reporter qHTS assay (AID 1671198); further: nearly all actives have a fitted effect of over 50% in size; further: potency means the concentration at half of the fitted maximal effect
Chain of Cytochrome P450 2C9 (Homo sapiens) (P11712 whole entry, looked up): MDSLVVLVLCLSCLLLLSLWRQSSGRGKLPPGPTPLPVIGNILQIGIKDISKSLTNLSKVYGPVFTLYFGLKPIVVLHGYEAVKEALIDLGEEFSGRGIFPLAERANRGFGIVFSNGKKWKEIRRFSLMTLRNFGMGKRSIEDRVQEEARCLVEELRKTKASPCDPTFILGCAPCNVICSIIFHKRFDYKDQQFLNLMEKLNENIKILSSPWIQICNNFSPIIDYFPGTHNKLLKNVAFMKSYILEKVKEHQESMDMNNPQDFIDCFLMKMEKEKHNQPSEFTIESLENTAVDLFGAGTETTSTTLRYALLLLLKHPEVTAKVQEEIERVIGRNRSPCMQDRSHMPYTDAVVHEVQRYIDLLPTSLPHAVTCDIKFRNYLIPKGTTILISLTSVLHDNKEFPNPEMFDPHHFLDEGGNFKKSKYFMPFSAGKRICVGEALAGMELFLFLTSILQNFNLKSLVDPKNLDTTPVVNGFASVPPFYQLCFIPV
Outline: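 Enzyme-substrate mix preincubated with compound 10 min at room temperature; reaction started with NADPH regeneration solution, 1 h 37C. Luminescent luciferin product read after 20 min detection reagent.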

[20] = qHTS assay to identify small molecule antagonists of the TGF-beta/Smad signaling pathway - cell viability counter screen (AID 1346824); further: nearly all actives have a fitted effect of over 50% in size
Outline: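 Cytotoxicity counter-screen run in the same wells as the beta-lactamase Smad reporter read: CellTiter-Glo luminescence after 30 min at room temperature. HEK 293T SBE-bla cells had 5 hr compound exposure at 37 C with TGF-beta1 (0.25 ng/mL stock).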

Structure (SMILES) | Potency [1] | Potency [2] | outcome [3] | Potency [4] | Potency [5] | Potency [6] | outcome [7] | outcome [8] | outcome [9] | Potency [10] | Potency [11] | Potency [12] | outcome [13] | Potency [14] | Potency [15] | Potency [16] | Potency [17] | Potency [18] | Potency [19] | outcome [20]
O=C(O)CCC(=O)O | inactive | inactive | inactive | inactive | inactive | inactive | inactive | inactive | inactive | inactive | inactive | inactive | inactive | inactive | inactive | inactive | inactive | inactive | inactive | 
COc1c2occc2cc2ccc(=O)oc12 | inactive | inactive | inactive | inactive | inactive | inactive | inactive |  |  | inactive | inactive | inactive | inactive | inactive | 61.5 µM (active) and 48.6 µM (active) |  |  |  | 5.06 µM (active) and 10 µM (active) and 4.9 µM (active) | inactive
NC(N)=NC(=O)c1nc(Cl)c(N)nc1N | inactive | inactive | inactive | inactive | inactive | inactive | inactive | inactive | inactive |  | inactive | inactive | inactive | inactive | 69 µM (active) and 50.4 µM (active) and inactive |  | inactive | inactive | inactive | inactive
OC(Cn1cncn1)(Cn1cncn1)c1ccc(F)cc1F | inactive | inactive | inactive | inactive | inactive | inactive | inactive |  |  | inactive |  | inactive | inactive | inactive | inactive | inactive | 22.7 µM (active) and inactive |  |  | inactive
CC1(C)[C@@H]2CC[C@@]1(C)C(=O)C2 | inactive | inactive | inactive | inactive | inactive | inactive | inactive | inactive | inactive | inactive | inactive | inactive | inactive | inactive | inactive | inactive | inactive | inactive | inactive | inactive
C/C=C/c1ccc(OC)cc1 | inactive | inactive | inactive | inactive | inactive | inactive | inactive | inactive | inactive | inactive | inactive | inactive | inactive | inactive | inactive | inactive | inactive | inactive and 21.9 µM (active) | inactive and 13.8 µM (active) | inactive
Cc1ccc(S(=O)(=O)NC(=O)NN2CCCCCC2)cc1 | inactive | inactive | inactive | inactive | inactive | inactive | inactive | inactive | inactive | inactive | inactive | inactive | inactive | inactive |  |  |  |  |  | inactive
CC(=O)Nc1nnc(S(N)(=O)=O)s1 | inactive | inactive | inactive | inactive | inactive | inactive | inactive | inactive | inactive | inactive | inactive | inactive | inactive | inactive | inactive |  | inactive | inactive | inactive | inactive
O=C(c1ccccc1)C(O)c1ccccc1 (stereo unspecified) | inactive | inactive | inactive | inactive | inactive | inactive | inactive | inactive | inactive | inactive | inactive | inactive | inactive | inactive | inactive | inactive | 39.6 µM (active) and inactive | 17.7 µM (active) and 31.7 µM (active) and 8.71 µM (active) | inactive | inactive
CC(=O)OCC(COC(C)=O)OC(C)=O | inactive | inactive | inactive | inactive | inactive | inactive | inactive | inactive | inactive | inactive | inactive | inactive | inactive | inactive | inactive and 4.33 µM (active) | inactive | inactive | inactive | inactive | 
O=C(O)c1cccnc1 | inactive | inactive | inactive | inactive | inactive | inactive | inactive | inactive | inactive | inactive | inactive | inactive | inactive | inactive |  |  |  |  |  | 
O=C(O)c1[nH]n(-c2ccc(S(=O)(=O)O)cc2)c(=O)c1N=Nc1ccc(S(=O)(=O)O)cc1 | 29.8 µM (active) and 61.3 µM (active) and 25.5 µM (active) |  |  | inactive | inactive | inactive | inactive | inactive | inactive | 39.8 µM (active) and 45.4 µM (active) | inactive | 29.8 µM (active) and 48.7 µM (active) and 45.4 µM (active) | inactive | 29.8 µM (active) and 27.4 µM (active) and 50.9 µM (active) | inactive |  | inactive | inactive and 79.9 µM (active) and 29.6 µM (active) | inactive and 18.7 µM (active) | inactive
Cn1cc[nH]c1=S | inactive | inactive | inactive |  | 43.2 µM (active) and inactive | inactive | inactive |  |  | inactive | inactive | inactive | inactive | inactive |  | inactive | inactive | inactive | inactive and 71 µM (active) | 
